Screens deposited in PubChem BioAssay by The Scripps Research Institute Molecular Screening Center.
Hits are enriched below; roughly 4.8% of the tested compounds scored in any of these assays.
SMARCA2 act – SMARCA2 function activation, primary screen. MG213 cells, MMTV-luciferase reporter, dexamethasone, overnight. activation, % at 9.1 µM. hit rate 1% among 370,000; in the data active means activation above about 7.8%
hgDAF12 agonist – hgDAF-12 agonism, primary luciferase screen; activation, % at 6.8 µM; HEK293 GAL4-hgDAF12 UAS-luciferase reporter, agonist luminescence; normalized to butyrate control; hit rate 1.8% among 370,000;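 active means activation above a cutoff set at the mean of all screened compounds plus 3 SD, cut at about 10% in these data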
DAX1 inh-1 – DAX1 (NR0B1) inhibition, primary screen; AID 652010; inhibition, % at 6.8 µM; HEK293T StAR-luciferase reporter, SF-1/DAX-1 repression relief; hit rate 1.1% among 370,000;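 active means inhibition above the mean over all tested compounds plus 3 SD, cut at about 3.6% in these data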;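 further: higher inhibition means more luminescence from relief of DAX-1 repression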
hcDAF12 agonist – H. contortus DAF-12 activation, primary screen. AID 652067. activation, % at 6.8 µM. HEK293 hcDAF-12 lit1-tk-luc reporter, luminescence; 0% DMSO, 100% Δ7-dafachronic acid. hit rate 1.4% among 370,000;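 active means activation above the mean of all tested compounds plus 3 SD, cut at about 5.5% in these data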
ssDAF12 agonist – S. stercoralis DAF-12 activation, primary screen; HEK293 ssDAF-12/GRIP1 lit1-tk-luc reporter, luminescence; % of 3 µM dafachronic acid response; activation, % at 6.8 µM; hit rate 1% among 370,000;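 active means activation above the mean over all tested compounds plus 3 SD, cut at about 0.9% in these data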
DAX1 inh-2 – NR0B1 (DAX1) inhibition; P51843; HEK293 Gal4-DAX1 luciferase reporter, luminescence; inhibition, % at 6.75 µM; hit rate 0.99% among 340,000;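 active means inhibition above the mean over all tested compounds plus 3 SD, cut at about 4.2% in these data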;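 further: inhibition shows as a rise in luminescence from relieved DAX1 repression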
Target sequence (P51843 207-470 limits assumed): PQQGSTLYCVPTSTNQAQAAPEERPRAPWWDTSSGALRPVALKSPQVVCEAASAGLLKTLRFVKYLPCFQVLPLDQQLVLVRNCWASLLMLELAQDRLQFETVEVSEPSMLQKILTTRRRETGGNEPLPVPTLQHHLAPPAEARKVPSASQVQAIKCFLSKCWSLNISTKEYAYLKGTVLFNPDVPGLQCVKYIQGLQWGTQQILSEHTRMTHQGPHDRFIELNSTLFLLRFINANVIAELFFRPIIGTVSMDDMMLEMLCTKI
Of the large screens only hits and unclear results are named; the others gave an inactive call.

CCOC(=O)c1c(C)c(C(=O)Nc2ccc3c(c2)OCO3)c(C)n1C	none
COc1ccc(C2C(C(=O)Nc3cc(OC)c(OC)c(OC)c3)CCC(=O)N2c2ccc(OC)cc2)cc1 (stereo unspecified)	none (no result: DAX1 inh-2)
Cc1ccc(C(=O)/C=C/Nc2ccc3c(c2)OCO3)cc1	ssDAF12 agonist 1.6
COc1ccc(CNC(=O)CSc2nnc3c(n2)[nH]c2ccc(OC)cc23)cc1	none
C/C(=N\N1CCN(Cc2ccc(Cl)cc2)CC1)c1ccc(F)cc1	DAX1 inh-2 4.5
CC(C)=CC(=O)Nc1c(C)cc(C)cc1Cl	DAX1 inh-2 4.6
CC(C)(C)c1nnc(NC(=S)Nc2ccccc2)s1	hgDAF12 agonist 10.8
CCC(=O)Nc1ccc2oc(-c3ccccc3Br)nc2c1	hgDAF12 agonist 11
Cc1ccc(OCCN2CCN(C)CC2)c([N+](=O)[O-])c1	none
COc1ccc(N2CCN(C(CNC(=O)C(C)(C)C)c3cccnc3)CC2)cc1 (stereo unspecified)	SMARCA2 act 7.8
C/C(=N\NC(=O)C1CC1)c1ccc(NC(=O)c2ccc(Br)o2)cc1	none (no result: DAX1 inh-2)
CCCCC(=O)Nc1ccc2oc(-c3ccncc3)nc2c1	none
CC(C)Cc1cc(C(=O)Nc2ccc(F)cc2F)no1	hgDAF12 agonist 12, DAX1 inh-1 3.9
CC(=O)c1c(NC(=O)c2ccccc2)[nH]c(-c2ccccc2)nc1=S	none
COc1ccc(C#Cc2ccc3c(c2)[C@H]2[C@H](CCN2S(=O)(=O)c2ccccc2F)[C@H](CO)N3C)cc1	none (no result: DAX1 inh-2)
CSc1ccccc1NC(=O)COc1ccccc1C	ssDAF12 agonist 1.5
CCOc1ccccc1CNCCO	none
Cc1ccc(N/C=C/C(=O)c2ccco2)c(O)c1	DAX1 inh-2 6.1
O=C(Nc1ccc(OCc2ccccc2)cc1)c1cccs1	DAX1 inh-2 5.1
CC1(C)CC(=Cc2ccccc2[N+](=O)[O-])C(=O)c2ccccc21	SMARCA2 act 7.9
O=C1C=C(Nc2ccccc2)c2ccccc2C1=O	none
COc1cc(C)ccc1OCc1cc(C(=O)N2CCC(c3ccc(F)cc3)C2)no1 (stereo unspecified)	hgDAF12 agonist 12.5
Cc1cc(C)nc(NC(=S)N2CCN(c3ncc(C(F)(F)F)cc3Cl)CC2)c1	none (no result: SMARCA2 act, DAX1 inh-1, DAX1 inh-2)
N#CCC(=O)Nc1ccc(C(=O)OCC(=O)NC(=O)Nc2ccc3c(c2)OCCO3)cc1	DAX1 inh-1 4.2
CC(=O)c1ccccn1	DAX1 inh-2 6.0
COc1ccc(-n2c(SCC(=O)NC3CCCCCC3)nnc2-c2ccncc2)cc1	none (no result: DAX1 inh-2)
CC(NC(=O)Nc1ccc(Cl)cc1)C1CCCO1 (stereo unspecified)	none
Cc1ccc(OCC(=O)O/N=C(\N)c2ccccn2)cc1C	none (no result: DAX1 inh-2)
O=C(Nc1ccc2c(c1)OCCO2)c1ccco1	none
Cn1ccnc1SCC(=O)c1ccc2ccccc2c1	hgDAF12 agonist 13
CC(CCN1CCC(C(O)(c2ccccc2)c2ccccc2)CC1)Oc1cccc(Cl)c1 (stereo unspecified)	none (no result: DAX1 inh-2)
CCc1ccc(NC(=O)c2cc(C)no2)cc1	DAX1 inh-2 4.4
O=C(Nc1ncc(Cc2ccc(SC(F)F)cc2)s1)c1ccccc1	none
COc1ccc2c(C(c3ccccc3O)C3CCCN3S(=O)(=O)c3ccc(C)cc3)cn(C)c2c1 (stereo unspecified)	none (no result: DAX1 inh-2)
COc1ccc(C(=O)NCCSc2ccccn2)cc1	hgDAF12 agonist 12, hcDAF12 agonist 6.4
Cc1ccc(C(=O)c2cc3ccccc3o2)cc1	hgDAF12 agonist 11.8
COc1cccc(C(=O)OCC(=O)c2c[nH]c3ccccc23)c1O	ssDAF12 agonist 1.9
Cc1cc(N2CCN(C(=O)OC(C)(C)C)C[C@H]2C)ccc1N1CCS(=O)(=O)CC1	none (no result: DAX1 inh-2)
CCOC(=O)C1CCN(C(=O)c2cc3c(=O)n4ccccc4nc3s2)CC1	hcDAF12 agonist 6.4
N#C[C@@H]1N[C@H](CO)[C@@H]1c1ccccc1	none (no result: DAX1 inh-2)
CN(c1ccccc1)S(=O)(=O)c1ccc(C(=O)NCc2ccccc2CN2CCCC2)cc1	DAX1 inh-1 4.3
CN(C)CCN(C(=O)c1ccc2c(c1)OCCO2)c1nc2cc3c(cc2s1)OCO3	none
O=C(COC(=O)C1CC1)c1c[nH]c2ccccc12	hcDAF12 agonist 6.2, ssDAF12 agonist 1.1
CC(=O)CC[C@@H]1CC[C@]2(CCCN(S(=O)(=O)C3CCCCC3)C2)O1	none (no result: DAX1 inh-2)
CCOc1ccc(Oc2c(Cl)cnn(Cc3cccc4ccccc34)c2=O)cc1	none (no result: DAX1 inh-2)
O=C1NC(c2cccc3ccccc23)Nc2ccccc21 (stereo unspecified)	none
CCCS(=O)(=O)NC(=O)C1(C)CCN(C(=O)c2snnc2C)C1 (stereo unspecified)	none (no result: DAX1 inh-2)
O=C(COc1ccc2ccccc2c1Br)N1CCCC1	DAX1 inh-1 3.9
O=[N+]([O-])c1cccc(S(=O)(=O)Nc2cccc(-c3ccc(N4CCOCC4)nn3)c2)c1	DAX1 inh-1 4.4
COCCn1c(SCC(=O)N2CC(=O)Nc3ccccc32)nc2ccccc2c1=O	none
Cc1cccn2c(CN(C)C3CCOC3)c(C(=O)N3CCCCC3)nc12 (stereo unspecified)	DAX1 inh-2 4.3
Cc1ccccc1NS(=O)(=O)c1nnc(NC(=O)c2ccccc2C)s1	hcDAF12 agonist 6.2
C/C(=N\NC(=O)c1c[nH]c2ccccc12)c1ccco1	hcDAF12 agonist 5.9
Oc1ccc2ccccc2c1/C=N/Nc1nnc(-c2ncc[nH]2)c2ccccc12	none
CC(C)(C)c1ccc(S(=O)(=O)NNC(=O)c2cc3ccccc3[nH]2)cc1	hcDAF12 agonist 6.5
O=C(CSc1nnc(-c2ccc(O)cc2)o1)Nc1ccc2c(c1)OCCO2	DAX1 inh-1 3.6
CC(=O)c1ccc(NC(=O)NC2CCCCN(Cc3ccc(Cl)cc3)C2=O)cc1 (stereo unspecified)	none (no result: DAX1 inh-2)
CC(=O)N[C@H]1C[C@@H]2O[C@H](CO)CC[C@@H]2O[C@@H]1CCc1ccc(-c2ccc(F)cc2)cc1	none (no result: DAX1 inh-2)
CC(=O)Nc1ccc(NC(=O)Oc2ccccc2)cc1	none
COC(=O)[C@]12C[C@H](CC(=O)NCc3cccs3)C(=O)N(Cc3ccco3)C1=C[C@H](C1CCCC1)O[C@@H]2C	none (no result: DAX1 inh-2)
COc1ccc(F)c(CN(C)CC2CCCN(CCc3ccc(F)cc3)C2)c1 (stereo unspecified)	DAX1 inh-2 4.5
CCC[C@H]1[C@@H](NC(=O)C2CCCCC2)CC[C@@]23CCCN2C(=O)CCC[C@@H]13	none (no result: SMARCA2 act, DAX1 inh-1, DAX1 inh-2)
COc1ccc(NC(=O)c2cccs2)cc1	none
COc1ccc(OC)c(/C=N/NC(=O)c2cnccn2)c1	DAX1 inh-2 4.4
CN(C)Cc1ccccc1CCc1ccccc1	none (no result: DAX1 inh-2)
O=C(Nc1ccccc1O)c1ccc2c(c1)C(=O)N(N1C(=O)c3ccccc3C1=O)C2=O	hcDAF12 agonist 5.9, ssDAF12 agonist 1.3
O=C(NC1CCC1)c1ccc(C#Cc2cccc(F)c2)nc1	hgDAF12 agonist 11.0 (no result: DAX1 inh-2)
CCN(CC(=O)NCc1cccs1)C(=O)c1ccc(NS(=O)(=O)c2cccc([N+](=O)[O-])c2)cc1	DAX1 inh-2 4.8
O=C(Nc1ccc(Nc2ccccc2)cc1)c1ccc(Cl)cc1	none
COC(=O)[C@H]1C[C@@]2(N3CCCCC3)c3ccccc3N(C(=O)OC(C)(C)C)[C@H]2N1C(=O)OC(C)(C)C	none (no result: DAX1 inh-2)
